From PubChem BioAssay AID1210 (NMMLSC, 2008)
Unmarked numbers belong to inactive results. The source made the active and inactive calls.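 How the source made its calls: active means blocks over 70% of labeled estradiol binding at 10 µM, or over a set limit at 100 nM; inactive means the rest.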

Biological target: Estrogen receptor beta (Homo sapiens) (UniProt Q92731)
Assay: displacement of fluorescent estrogen from ERbeta – cell-based, Cos7 ERbeta-GFP, flow cytometry, primary screen (AID 1210);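 further: 0% = DMSO vehicle wells and 100% = complete loss of labeled estradiol signal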
Conditions: fluorescent estrogen binding, at 10 µM, active compounds read high

Chain of Estrogen receptor beta (Homo sapiens) (Q92731 whole entry, looked up): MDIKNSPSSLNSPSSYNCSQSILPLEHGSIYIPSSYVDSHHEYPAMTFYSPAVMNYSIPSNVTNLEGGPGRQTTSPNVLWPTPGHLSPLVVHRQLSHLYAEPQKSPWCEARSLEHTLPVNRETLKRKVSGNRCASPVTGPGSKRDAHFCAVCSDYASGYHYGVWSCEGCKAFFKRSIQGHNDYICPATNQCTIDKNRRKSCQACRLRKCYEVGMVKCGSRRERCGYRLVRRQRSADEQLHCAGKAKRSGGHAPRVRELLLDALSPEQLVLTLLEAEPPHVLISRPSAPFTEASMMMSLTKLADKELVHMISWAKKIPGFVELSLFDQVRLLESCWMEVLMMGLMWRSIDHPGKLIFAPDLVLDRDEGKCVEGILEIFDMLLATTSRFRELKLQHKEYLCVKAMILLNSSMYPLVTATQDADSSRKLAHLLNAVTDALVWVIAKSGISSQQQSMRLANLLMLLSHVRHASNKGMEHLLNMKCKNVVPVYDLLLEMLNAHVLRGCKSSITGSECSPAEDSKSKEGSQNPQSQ

Compound | inhibition
COC(=O)c1ccc(-c2n[nH]c(=O)c3ccccc23)cc1 | 32%
O=C(O)c1cc(-c2ccco2)nc2ccccc12 | 14%
CN(/N=C/c1cccnc1)c1cnn(-c2ccc(F)c(Cl)c2)c(=O)c1Cl | 20%
Nc1ccc2nc(-c3cc(Cl)c(N)c(Cl)c3)[nH]c2c1 | 10%
COc1cccc(C2NCCc3cc(OC)c(OC)cc32)c1 (stereo not drawn) | 15%
CCC(Oc1ccc2c3c(c(=O)oc2c1C)CCC3)C(=O)OC (stereo not drawn) | 15%
COc1cc2c(cc1OC)CC(C)(C)N(Cc1ccco1)C2 | 15%
CCCC1Nc2ccc(C(=O)O)cc2C2C=CCC12 (stereo not drawn) | 44%
CC1(C)CC(=O)C=C(NC2CC(C)(C)NC(C)(C)C2)C1 | 2%
COc1cc([N+](=O)[O-])cc2c1NC(c1ccc(Br)cc1)C1CC=CC21 (stereo not drawn) | 17%
O=C(O)COc1cc2oc(=O)c3c(c2cc1Cl)CCCC3 | 11%
CCOc1ccc(N=C2NC(=O)S/C2=C\c2ccc(OC)cc2)cc1 | 47%
COC(=O)c1ccc(OCc2c(C)noc2C)cc1 | 0%
CC1(C)Cc2[nH]c(=O)c(C(=O)O)cc2CO1 | 43%
NC(=O)c1ccsc1NC(=O)COC(=O)Cc1ccsc1 | 44%
CC1CCN(Cc2c(O)ccc3c4c(c(=O)oc23)CCC4)CC1 | 21%
O=C(COC(=O)C1CC2C=CC1C2)NCc1ccco1 (stereo not drawn) | 25%
CC(=O)Nc1ccc2[nH]c(C)cc(=O)c2c1 | 64%
CC(=O)Oc1ccc(C2Nc3c(C(=O)O)ccc([N+](=O)[O-])c3C3C=CCC32)cc1 (stereo not drawn) | 56%

Compound | inhibition
CN(C)S(=O)(=O)N(CC(=O)N(Cc1ccccc1)Cc1ccccc1)c1ccccc1 | 66%
C=C1c2ccc(OC)cc2NC(=O)N1c1ccccc1 | 15%
CC(=O)OC1CC2(C)C(=O)CCC2C2CCc3cc(O)ccc3C12 (stereo not drawn) | 95% (active)
CCCCCCc1cc2c3c(c(=O)oc2cc1OCC(N)=O)CCC3 | 12%
COc1ccc2c(c1)c(=O)oc1cc3oc(C)c(C)c3cc12 | 24%
Fc1ccc2c(c1)C1C=CCC1C(c1cc3c(cc1Br)OCO3)N2 (stereo not drawn) | 0%
Nc1ccc(-c2nc3ccc([N+](=O)[O-])cc3[nH]2)cc1 | 61%
COc1cc([N+](=O)[O-])cc2c1NC(c1ccccc1Cl)C1CC=CC21 (stereo not drawn) | 20%
COc1cc([N+](=O)[O-])cc2c1N[C@@H](c1ccc(C(=O)O)cc1)[C@H]1CC=C[C@@H]21 | 42%
O=C(OC1CCCCC1)c1ccc2c(c1)C1C=CCC1C(C(=O)O)N2 (stereo not drawn) | 7%
CC(=O)c1ccc(N2Cc3ccccc3C2)cc1 | 19%
CCOc1cc2c(c([N+](=O)[O-])c1)NC(c1ccccc1)C1CC=CC21 (stereo not drawn) | 17%
CCOC(=O)N1CCc2[nH]c3ccc(C)cc3c2C1 | 9%
c1coc(C2Nc3ccccc3C3OCCC23)c1 (stereo not drawn) | 0%
Cc1nn(-c2ccccc2)c2sc(C#N)c(N)c12 | 6%
CCOc1cc2c(cc1OCC)C(C1CCCCC1)NCC2 (stereo not drawn) | 12%
Nc1ccc2nn(-c3cccc4ccccc34)nc2c1 | 28%
O=C(O)c1ccc([N+](=O)[O-])c2c1NC(c1ccccc1)C1CC=CC21 (stereo not drawn) | 62%
CCCOc1cc2oc(=O)c3c(c2cc1CC)CCCC3 | 20%
